High-throughput results as filed in PubChem BioAssay.
ATXN2 expr inh – reduces ATXN2 reporter expression in HEK-293 cells; HEK-293 ATXN2-luciferase reporter, luminescence, 24 h; Potency, µM (top dose mostly 57 µM), inactives show at the highest dose activity change, negative = inhibition, usual class: inhibitors; AID 1745845; 0.72% of 360,000 active; note: % is set by controls: 0 for no effect and ±100 for the full control effect; nearly all actives have a fitted effect of over 55% in size
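ATXN2-luciferase reporter cells (luciferase flanked by upstream and downstream ATXN2 gene portions) were treated 24 h at 37 °C with compounds at up to 57 uM. SteadyGlo luminescence gave expression; GF-AFC fluorescence gave viability.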
Nrf2 block – Nrf2 pathway inhibition; A549 ARE-Fluc reporter, luciferase luminescence, 18-24 h; Potency, µM (highest dose often 46 µM), for inactives: at the top dose activity change, negative = inhibition, actives largely listed as inhibitors; 2.1% of 360,000 active; note: % is set by controls: 0 for no effect and ±100 for the full control effect; nearly all actives have a fitted effect of over 60% in size
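Concentration-response testing used A549 ARE_Fluc cells at 5000 cells/well. Following an 18-24 h compound incubation, viability was read by fluorescence (Ex 405/Em 525) and luciferase output by luminescence.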
HepG2 viability – counter-screen for TGF-b inhibitors: cytotoxicity in HepG2 cells | HepG2 CAGA-GFP viability, ATP luminescence, 18 h | Potency, µM (titrated, usually from 46.1 µM), inactives show at the highest dose activity change, negative = cytotoxicity, hits mostly cytotoxic | 0.76% of 410,000 active
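CellTiter-Glo luminescence gave cytotoxicity after 18 hours at 37 degrees C. The cells were HepG2 CAGA-GFP in 1% FBS DMEM, stimulated with 500 pg/mL TGF-beta after compound addition. %Activity was normalised to no-cell wells (complete cell-killing) and DMSO (no toxicity), and curves were fitted and classified.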
A549 viability – kills or reduces viability of A549 cells in Nrf2 counter-screen; Potency, µM (top dose mostly 46 µM), without a hit: at the highest dose activity change, negative = cytotoxicity, most hits filed as inhibitors; A549 ARE-Fluc cells, CellTiter-Fluor viability, 18-24 h; 0.16% of 390,000 active; note: % is set by controls: 0 for no effect and ±100 for the full control effect
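Cytotoxicity counterscreen: CellTiter-Fluor fluorescence was measured in A549 ARE_Fluc cells after 18-24 h of compound exposure in a concentration series. The subsequent BugLite luminescent read reports ARE-luciferase activity.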
TGFb SMAD3 inh – TGF-b pathway inhibition; Potency, µM (top dose mostly 46.1 µM), for the others: at the highest dose activity, negative = inhibition, hits mostly inhibitors; AID 588855; HepG2 CAGA-GFP TGF-b/SMAD3 reporter, GFP fluorescence, 18 h; TGF-beta stimulated, 500 pg/mL final; 1.2% of 410,000 active; note: % is set by controls: 0 for no effect and ±100 for the full control effect; nearly all actives have a fitted effect of over 65% in size
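Using HEPG2 CAGA-GFP reporter cells at 1000 cells/well, we pinned test compounds, stimulated with recombinant TGF-beta (500 pg/mL final) and measured total well GFP after 18 h.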
ATXN viability – viability counter-screen for ATXN expression inhibitors; S2 cells (HEK-293 line with an ATXN2-luciferase reporter) viability, CellTiter-Fluor protease fluorescence, 24 h; Potency, µM (titrated, usually from 56.7 µM), usual class: cytotoxic; 0.49% of 400,000 active; AID 651635; note: nearly all actives have a fitted effect of over 40% in size
* = called active by the depositor; i = inactive; ? = inconclusive; . = no result shown; [ ] = dose if it differs, or a comment. Compounds with a hit are over-represented: about 3.8% of the library has one in this group of screens. Calls come from the whole dose curve; as a rule, active = well fitted curve in the direction sought with a large enough effect; inconclusive = small, poorly fitted or top-dose-only effect, or another doubt; inactive = no such curve, though single readings can be large; an effect the other way counts as inactive or inconclusive. Potency is the fitted concentration of half-maximal effect.

SMILES	ATXN2 expr inh	Nrf2 block	HepG2 viability	A549 viability	TGFb SMAD3 inh	ATXN viability
COc1ccc(C)c2sc(N(CCN(C)C)C(=O)/C=C/c3cccs3)nc12	?	2%	11µM*	-1%	?	?
O=C(C1CCC1)N1CCN(S(=O)(=O)c2ccc(Br)cc2Cl)CC1	-5%	?	-36%	6%	-16%	i
COc1ccc(C)cc1Nc1n[n+](-c2ccccc2)c(-c2ccc(OC)c(OC)c2OC)s1	?	?	-22%	-22%	?	?
Cc1cc(C)c(NC(=O)c2ccc(CN3CCc4ccccc4C3)cc2)c(C)c1	-25%	23µM*	0%	?	?	i
CCN(CCCNC(=O)c1cc2cc3ccc(OC)cc3nc2s1)c1cccc(C)c1	-31%	-15%	13µM*	-14%	13µM*	.
Cc1ccc(C)c(NC(=O)CN(C)C(=O)C2CCN(C(=O)Nc3ccccc3)CC2)c1	23%	3%	2%	-4%	27%	i
O=C(NC1=C(Nc2ccc(F)cc2)C(=O)c2ccccc2C1=O)c1ccc(Cl)cc1	-10%	2%	11µM*	-5%	11µM*	i
CC(=O)N1CCc2cc(S(=O)(=O)CCC(=O)N3CCN(c4cc(C)ccc4C)CC3)ccc21	4%	15µM*	-1%	0%	-1%	i
Cc1ccc(-n2c(-c3ccccc3)c[n+]3c2CCc2ccccc2-3)c(C)c1	?	4.1µM*	-26%	?	?	i
CCc1cccc(NC(=O)c2ccc(CNS(=O)(=O)c3ccc4c(c3)C(C)(C)C(=O)N4C)cc2)c1	.	16µM*	-35%	-21%	?	.
O=C(O)c1ccc(N/N=C/c2cn(Cc3ccccc3F)c3ccccc23)cc1	104%	?	-21%	-12%	11µM*	i
O=C1NC[C@H](CCCCN2C[C@H](Cc3ccc(O)cc3)N(CCc3ccc(O)cc3)C(=O)C2=O)N(Cc2ccccc2)C1=O	5%	.	.	.	.	i
COc1cc(NCCCCCCCN)c2ncccc2c1	-26%	-18%	-60%	-4%	?	i
O=C(Cn1sc2ccccc2c1=O)NC12CC3CC(CC(C3)C1)C2	-33%	15%	5.6µM*	-1%	?	?
Cc1ccc(N2C(=O)CS(=O)(=O)C23C(=O)N(Cc2ccccc2F)c2ccccc23)cc1Cl (stereo unspecified)	5%	-29%	-8%	11%	0%	i
Cc1ccc(-n2c(C)nc3c(cnn3-c3ccc(F)cc3)c2=O)cc1	-17%	15µM*	-28%	-11%	-8%	?
COc1ccccc1C1c2ccc3ccccc3c2Oc2ncn(CCCO)c(=N)c21 (stereo unspecified)	-30%	5%	-32%	-16%	0%	20µM*
O=C(c1cccc(C(=O)N(c2ccccn2)C2CCCCC2)c1)N(c1ccccn1)C1CCCCC1	-36%	16µM*	-4%	-15%	3%	?
COc1ccccc1/C=C/C(=O)OCC(=O)Nc1c(C)nn(-c2ccccc2)c1C	.	-2%	-6%	2%	5%	i
CCc1ccc(S(=O)(=O)c2nnn3c2nc(Nc2ccc(F)cc2)c2cc(Cl)ccc23)cc1	11%	9.2µM*	6%	-19%	13%	i
CC12CCC(=O)N1C(C(=O)NCc1ccc(Cl)cc1Cl)CS2 (stereo unspecified)	1%	-6%	-10%	-7%	14%	i
COC(=O)c1ccc(C2Nc3ccc(/C(C)=N/NC(=O)C(OC)c4ccccc4)cc3C3C=CCC32)cc1 (stereo unspecified)	0%	-4%	1%	0%	-4%	i
COc1ccc(/C=N/NC(=O)CCn2cnc(-c3ccccc3)c2-c2ccccc2)cc1	-18%	?	-35%	?	11µM*	i
CC1(C(=O)Nc2cccc3c2CCCC3)CCN1C(=O)c1cccc(F)c1 (stereo unspecified)	-11%	.	3%	.	0%	i
CCOC(=O)C1(Cc2cccc(OC)c2)CCN(Cc2cccn2-c2ccccn2)CC1	0%	-10%	2%	?	3.2µM*	i
SMILES	ATXN2 expr inh	Nrf2 block	HepG2 viability	A549 viability	TGFb SMAD3 inh	ATXN viability
CCCc1cc(NCc2ccccn2)n2nc(C)c(-c3ccccc3)c2n1	10µM*	?	-41%	-17%	?	?
Cc1c(Cl)cccc1NC(=O)CSc1nc(=O)n(Cc2ccco2)c2c1CCC2	-36%	.	-13%	-3%	?	i
CC1CCN(S(=O)(=O)c2ccc3nc(Nc4ccc(C#N)cc4)ccc3c2)CC1	0%	?	-31%	-10%	10µM*	?
Cc1cccc(C(=O)N2CCc3cc(-c4nc(NC(=O)CN5CCCC5)sc4C)ccc32)c1	-19%	4%	-26%	-4%	5%	i
COc1cccc(C(NC(C)=O)c2nc(-c3ccccc3C)cs2)c1 (stereo unspecified)	12%	.	-7%	.	7%	i
Cc1ccc(-c2cnc(C(O)c3cc(C)cc(C)c3)[nH]2)cc1 (stereo unspecified)	9%	.	0%	.	18%	i
CCN(C(C)=O)c1cnc(C=NNC(N)=S)c2ccccc12	?	8.2µM*	-19%	?	-11%	i
Cc1ccccc1CN1CCc2cc([N+](=O)[O-])ccc21	?	-24%	13µM*	-11%	-18%	i
Cc1cnc(NC(=O)CC2OC(=O)c3ccccc32)s1 (stereo unspecified)	-19%	-16%	-9%	2%	4%	i
O=[N+]([O-])c1cc(C(F)(F)F)ccc1NCCCCNS(=O)(=O)c1ccc(Cl)cc1	?	?	10µM*	?	?	?
O=C1CC(c2nc3ccccc3n2CCCOc2ccccc2)CN1c1ccc(F)cc1 (stereo unspecified)	-29%	?	-21%	-17%	-27%	25µM*
COc1ccc(N2Cc3ccc(OC)c(OC)c3C2=O)cc1	14%	?	-7%	3%	4%	i
O=C(CN1CCN(S(=O)(=O)c2ccc(Br)cc2)CC1)Nc1ccccc1F	-13%	.	14µM*	12%	-8%	i
CCOC(=O)c1sc2nc(CSc3ccccc3)nc(N3CCCN(C)CC3)c2c1C	.	1%	-15%	8%	-8%	35µM*
CCn1cc(CN2CCC(n3nccc3NC(=O)C3CCCC3)CC2)cn1	2%	-3%	2%	1%	0%	i
Cc1cc(N2CCC(C)CC2)c(F)cc1[N+](=O)[O-]	-1%	.	-19%	4%	5%	i
O=[N+]([O-])c1ccc(Sc2cccc3cccnc23)cc1	51%	-14%	-15%	-6%	-7%	i
Cc1ccc(CSc2ncn(-c3ccccc3)n2)cc1	56%	22%	-26%	20%	-3%	i
Cc1ccc(N2CC(c3nnc(Cc4ccc(Cl)cc4)o3)CC2=O)cc1 (stereo unspecified)	-9%	11%	-15%	?	-13%	i
